Compound activity deposited in PubChem BioAssay by National Center for Advancing Translational Sciences (NCATS).
In the library only some 3% were active in any assay of this set; here they are far more common.
VDR inhibitor – blocks the human vitamin D receptor. P11473. Potency, µM, usual class: inhibitors. actives 0.93% (n = 400,000). VDR-SRC2-3 peptide fluorescence polarization, 2 h. AID 504847
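Two reagent solutions held at 4 deg C in the dark were dispensed, compounds pinned at 23 nl, and the mixture incubated 2 h at room temperature. Read-out: fluorescence polarization of VDR–SRC2-3 peptide binding.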
ALOX12 inh – ALOX12 (human) lipoxygenase inhibition. Potency, µM (titrated, usually from 108 µM), most hits filed as inhibitors. purified 12hLO, xylenol orange hydroperoxide absorbance. P18054. actives 1.1% (n = 580,000)
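Hydroperoxide product was detected by ferrous iron/xylenol orange as the 573 to 405 nm absorbance ratio. Arachidonic acid at 40 uM (final) was turned over for 30 min at room temperature by 150 nM human 12hLO, pH 7.0 Hepes buffer, after 15 min compound preincubation.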
PLK1 PBD block – blocks phosphopeptide binding to human PLK1 polo-box domain | Plk1 PBD binding of FITC phosphopeptide, fluorescence polarization | Potency, µM, hits mostly inhibitors | actives 2.8% (n = 360,000) | AID 720504; note: series mostly up to about 57 µM; nearly all actives have a fitted effect of over 65% in size
Target sequence (P53350 whole entry, looked up, the tested form may be a part): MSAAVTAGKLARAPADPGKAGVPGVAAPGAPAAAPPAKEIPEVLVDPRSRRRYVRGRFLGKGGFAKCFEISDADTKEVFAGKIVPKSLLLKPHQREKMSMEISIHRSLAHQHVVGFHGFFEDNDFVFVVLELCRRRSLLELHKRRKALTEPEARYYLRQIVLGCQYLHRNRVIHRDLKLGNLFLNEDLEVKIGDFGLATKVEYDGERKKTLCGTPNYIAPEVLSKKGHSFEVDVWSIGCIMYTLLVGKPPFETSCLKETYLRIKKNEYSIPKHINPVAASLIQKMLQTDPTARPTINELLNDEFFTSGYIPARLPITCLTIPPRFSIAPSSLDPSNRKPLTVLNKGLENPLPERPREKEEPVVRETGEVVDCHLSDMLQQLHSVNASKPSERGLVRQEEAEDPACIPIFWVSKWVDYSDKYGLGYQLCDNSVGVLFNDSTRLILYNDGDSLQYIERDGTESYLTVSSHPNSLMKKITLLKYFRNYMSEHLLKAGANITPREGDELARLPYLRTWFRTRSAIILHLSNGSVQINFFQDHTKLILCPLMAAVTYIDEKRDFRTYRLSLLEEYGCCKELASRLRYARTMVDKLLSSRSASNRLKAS
GCN5L2 inh – blocks human GCN5L2 histone acetyltransferase | Q92830 | GCN5L2 HAT assay, ThioGlo1 CoA-SH fluorescence | Potency, µM (top dose mostly 58.9 µM), usual class: inhibitors | actives 0.21% (n = 390,000) | AID 504327
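GCN5L2 (20 nM) in 50mM HEPES pH 7.5, 0.1mM EDTA, 0.01% Tween-20 preincubated 15 min with compounds at room temperature. Reaction started with H3(1-25) 75uM, acetyl-CoA 70uM, ThioGlo1 50uM; CoA-thiol fluorescence (Ex340/Em540) read at 0 and 20 min.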
Each line names hits and unclear results; the compound was inactive in the other large screens; ! = not confirmed by another sample. Calls come from the whole dose curve; as a rule, active = well fitted curve in the direction sought with a large enough effect; inconclusive = small, poorly fitted or top-dose-only effect, or another doubt; inactive = no such curve, though single readings can be large; an effect the other way counts as inactive or inconclusive.

O=C(CSc1nc2ccc(Cl)cc2[nH]1)N1N=C(c2cccs2)CC1c1ccco1 (stereo not given)	ALOX12 inh 18µM (no result: VDR inhibitor, PLK1 PBD block, GCN5L2 inh)
CC1=C(O)C(=O)CO1	ALOX12 inh 25µM (no result: VDR inhibitor, PLK1 PBD block, GCN5L2 inh)
N#Cc1ccc(CN2CCCN(CC(=O)N3CCN(C4CCS(=O)(=O)C4)CC3)CC2)cc1 (stereo not given)	none (no result: VDR inhibitor, PLK1 PBD block, GCN5L2 inh)
O=C(NCCCn1ccnc1)c1cn(-c2ccccc2)nc1-c1ccccc1	none (no result: GCN5L2 inh)
CCn1c(=O)n(CC)c2cc(Sc3ccccc3)c(NC(=O)c3cccc(F)c3)cc21	none (no result: VDR inhibitor, PLK1 PBD block, GCN5L2 inh)
CC(=O)Nc1ccc(-c2csc(NCCc3ccccc3)n2)cc1	none
Cc1ccc(-c2cnc(SCC(=O)Nc3ccc(F)c(C)c3)o2)cc1C	none (no result: VDR inhibitor, PLK1 PBD block, GCN5L2 inh)
COC(=O)[C@H](CC(C)C)N(Cc1cn(Cc2ccc(C)cc2)nn1)S(=O)(=O)c1ccccc1Br	ALOX12 inh 8.9µM (no result: VDR inhibitor, PLK1 PBD block, GCN5L2 inh)
Cc1ccc(C2C3=C(CC(C)(C)CC3=O)Nc3c2c(=O)[nH]c(=O)n3C)cc1 (stereo not given)	none (no result: VDR inhibitor, PLK1 PBD block, GCN5L2 inh)
c1cc(-c2ccnc3nc(CCC4CCCC4)nn23)ccn1	none (no result: VDR inhibitor, PLK1 PBD block, GCN5L2 inh)
CCN1C(=O)/C(=C\c2ccc(-c3ccc([N+](=O)[O-])cc3OC)o2)SC1=Nc1cccc(C(=O)O)c1	VDR inhibitor inconclusive, ALOX12 inh inconclusive, PLK1 PBD block 21µM
CCN(C(=O)C(C)N1C(=O)/C(=C/c2ccco2)SC1=S)C1CCS(=O)(=O)C1 (stereo not given)	PLK1 PBD block 19µM
Cn1cc(C(=O)N2CCN(S(=O)(=O)c3ccc(F)cc3)CC2)c2ccccc21	none (no result: VDR inhibitor, PLK1 PBD block, GCN5L2 inh)
CCOC(=O)C1=C(CN2CCCCC2)NC(=O)NC1c1ccc(OC)cc1 (stereo not given)	ALOX12 inh 45µM (no result: PLK1 PBD block)
O=C(NC(=S)NCCO)c1cn(-c2ccccc2)nc1-c1ccccc1	ALOX12 inh 40µM
CCOC(=O)C1=C(CN2CCN(c3ccc(C)cc3C)CC2)NC(=O)NC1c1ccc(OC)cc1 (stereo not given)	ALOX12 inh 45µM (no result: PLK1 PBD block)
CCN=C1S/C(=C\c2ccc(-c3cccc(C(=O)O)c3)o2)C(=O)N1CC	PLK1 PBD block inconclusive (no result: ALOX12 inh)
Cc1nc(-c2ccc(C#N)cc2)cs1	ALOX12 inh 32µM!
Cc1c(-c2ccccc2)c(=O)oc2ccc(OS(C)(=O)=O)cc12	none (no result: VDR inhibitor, PLK1 PBD block, GCN5L2 inh)
CCOc1ccccc1OCCCC(=O)Nc1ccc2c(C)cc(=O)oc2c1	none (no result: VDR inhibitor, PLK1 PBD block, GCN5L2 inh)
Cc1cccc(Nc2nnc(Cc3ccccc3)c(=O)[nH]2)c1	none (no result: VDR inhibitor, PLK1 PBD block, GCN5L2 inh)
Nc1c(-c2ccc(Cl)cc2)cnn1-c1ccccc1	none (no result: ALOX12 inh)
CCCCn1c(=O)c2ccccc2n2c(=S)[nH]nc12	ALOX12 inh 6.3µM, PLK1 PBD block 27µM
C=CCC1(O)CCN(C)CC1C (stereo not given)	none (no result: VDR inhibitor, PLK1 PBD block, GCN5L2 inh)
O=C(Nc1nccs1)C1CC(=O)N(Cc2ccccn2)C1 (stereo not given)	none (no result: VDR inhibitor, PLK1 PBD block, GCN5L2 inh)
Cc1ccc(-n2c3nc(=O)[nH]c(=O)c-3cc3cc([N+](=O)[O-])ccc32)cc1C	VDR inhibitor inconclusive, ALOX12 inh inconclusive, PLK1 PBD block 8.4µM
CCOC(=O)C1CCN(S(=O)(=O)c2ccc3c(c2)CCN3C(=O)C2CCC2)CC1	VDR inhibitor inconclusive, PLK1 PBD block 27µM (no result: ALOX12 inh)
COc1cc(OC)cc(C(=O)Oc2cc(C)cc(C)c2)c1	none (no result: VDR inhibitor, PLK1 PBD block, GCN5L2 inh)
O=S(=O)(c1ccc(OC(F)(F)F)cc1)N1CCC(O)(c2cccc(C(F)(F)F)c2)CC1	VDR inhibitor inconclusive, PLK1 PBD block 27µM
CC(=O)c1cccc2c(O)c(C3=Nc4ccccc4C3=O)[nH]c12	VDR inhibitor 56µM, PLK1 PBD block inconclusive
COc1ccccc1-c1cc(C(=O)Nc2sc3c(c2C#N)CCC(C)C3)c2ccccc2n1 (stereo not given)	PLK1 PBD block 27µM
Cc1ccc(-c2nn(-c3ccccc3)cc2C2SCC(=O)N2Cc2ccccc2)o1 (stereo not given)	ALOX12 inh 32µM
COc1ccc2c(C)c(CC(=O)N3CCOCC3)c(=O)oc2c1	none (no result: VDR inhibitor, PLK1 PBD block, GCN5L2 inh)
CC(C)(C)N=C1NN=C(c2ccc(S(=O)(=O)N3CCCCC3)cc2)CS1	ALOX12 inh inconclusive
Cc1cc(C)n2c(SCC(=O)NCc3ccc4c(c3)OCO4)nnc2n1	VDR inhibitor inconclusive, PLK1 PBD block 24µM
O=C(NNC(=S)NCc1cccs1)c1c[nH]c2ccccc12	none (no result: VDR inhibitor, PLK1 PBD block, GCN5L2 inh)
Cc1nc(NC(=O)CSc2nc3ccccc3s2)sc1C(=O)N(C)C	ALOX12 inh 40µM
COc1ccccc1NS(=O)(=O)c1cccc(NC(=O)c2ccc3ccccc3n2)c1	none
CC(=O)OCC1(C)CN(c2ccccc2)NC1=O (stereo not given)	ALOX12 inh 40µM
O=C(CN1C(=O)C2C3CC(C(Br)C3Br)C2C1=O)OCC(=O)c1cccc([N+](=O)[O-])c1 (stereo not given)	PLK1 PBD block 21µM
COc1cc(OC)c(CN2CCC(Cc3ccccc3)CC2)cc1Br	ALOX12 inh 1µM
